# Only some compounds are listed: those with a hit (about 2.2% of all), similar ones and a draw of the others.
# NCF1 inh = blocks human p47phox regulatory protein of NADPH oxidases. P14598. p47phox/p22phox peptide binding, fluorescence polarization, 2 h. inhibition, % at 24.7 µM. actives 0.53% (n = 220,000);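 active = inhibition above about 30%, limit read from the data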;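 also: 0% = p47phox with labelled peptide and 100% = labelled peptide alone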
# Target sequence (P14598 whole entry, looked up): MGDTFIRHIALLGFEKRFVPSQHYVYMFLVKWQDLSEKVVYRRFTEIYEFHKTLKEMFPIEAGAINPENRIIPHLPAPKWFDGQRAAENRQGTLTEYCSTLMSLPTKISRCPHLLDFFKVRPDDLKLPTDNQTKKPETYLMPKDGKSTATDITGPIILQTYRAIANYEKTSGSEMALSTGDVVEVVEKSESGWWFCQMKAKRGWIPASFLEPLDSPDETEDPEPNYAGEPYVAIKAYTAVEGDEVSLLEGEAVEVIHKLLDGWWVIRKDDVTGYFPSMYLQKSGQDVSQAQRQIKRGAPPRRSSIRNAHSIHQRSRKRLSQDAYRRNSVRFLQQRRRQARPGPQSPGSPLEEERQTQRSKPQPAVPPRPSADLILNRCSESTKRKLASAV
# Autophagy HCS = autophagy modulation, high-content screen | calls only at 10 µM (by protocol) | MEF GFP-LC3 puncta imaging; test concentration mostly 10 µM | actives 0.98% (n = 190,000);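 active = percentage of spot-positive cells more than 3 SD above its plate mean, without a fluorescence outlier flag or 80% toxicity; inconclusive = no clear call, values can overlap the other calls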;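 also: spot-positive cell cutoff set from DMSO-treated cells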
# Ins promoter up = MIN6 insulin promoter up-regulation; MIN6 insulin promoter-GFP reporter, high-content imaging; active compounds read high; z-score at 5 µM; actives 0.3% (n = 190,000);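 active = z-score above 3 at 5 µM with at least 500 cells counted in the well; inconclusive = wells under 500 cells, flagged as cytotoxic or low count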
# Efa HMGR inh = blocks class II HMG-CoA reductase of Enterococcus faecalis. purified E. faecalis HMGR, NADPH absorbance 340 nm kinetic. inhibition, % at 10 µM. actives 0.41% (n = 190,000). AID 1066;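 active = inhibition above a set limit, the median over all tested compounds plus 3 SD, cut at about 9.5% in these data; inconclusive = no clear call, values can overlap the other calls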;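 also: enzyme runs in reverse so mevalonate oxidation gives rising NADPH absorbance; 0% = complete reaction with DMSO and 100% = background rate lacking mevalonate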
# Redox H2O2 prof = compounds producing H2O2 with reducing agent – biochemical, NIH compound library profiling, artefact control for MLSCN library redox annotation, primary screen; actives 0.03% (n = 200,000); activation, % at 10 µM; AID 878; DTT-dependent redox cycling H2O2, phenol red/HRP absorbance; 100% = 100 µM peroxide control, 0% = buffer;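 active = activation of at least 50% relative to the plate's high and low controls in the primary single-dose screen; inactive = activation below 50%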;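 also: compound incubated with DTT at 0.8 mM final as the reducing agent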
# Arbovirus inh = arbovirus infection inhibition; arbovirus infection cell-based antiviral screen; inhibition, % at 10 µM; actives 0.37% (n = 200,000); in the data active = inhibition above about 30%
# * hit, by the source's call; i = inactive; ? = inconclusive; nt = no result shown; + = active, no number.
SMILES,NCF1 inh,Autophagy HCS,Ins promoter up,Efa HMGR inh,Redox H2O2 prof,Arbovirus inh
CN(C)c1nc(N)nc(/C(C#N)=C/C2CC3C=CC2C3)n1 (centres undefined),-19,i,3*,-2,-4,-1
COc1cc(-c2nnc(SCC(=O)NC3CCS(=O)(=O)C3)o2)cc(OC)c1OC (centres undefined),-5,i,0.1,-4,-1,9
CC1(C)CC(=O)c2cnc3c(C#N)cnn3c2C1,-6,i,-0.04,-6,0,5
CCN(CC)CCN1C(=O)C(O)=C(C(=O)c2cc3cccc(OC)c3o2)C1c1ccc(F)cc1 (centres undefined),-1,nt,0.03,nt,nt,nt
O=C(CCC1CCCN(C(=O)Cc2cccc(F)c2)C1)N1CCN(c2ccccn2)CC1 (centres undefined),-3,i,1.5,-1,-1,-1
COc1ccc(/C=N/Nc2nccnc2Cl)cc1,-14,i,-0.05,-4,0,-10
CCCCn1c(SCC(=O)O)nc2ccccc21,-10,i,3.5*,-6,0,1
N#CCSc1nc(N)c(C#N)c(C2CCCCC2)c1C#N,2,i,-0.44,-3,2,34*
O=C(NCC1CCCN(C(=O)c2cscn2)C1)c1ccccc1Cl (centres undefined),8,i,0.07,10*,1,6
COc1ccc(NC(=O)/C(=C/c2ccc3c(c2)OCO3)NC(C)=O)cc1,0,i,1.8,4,0,-7
O=C(NCc1ccccn1)C(=O)C1C(=O)Nc2ccccc21 (centres undefined),39*,i,0.23,-3,-2,1
O=C(Cc1ccc(F)cc1)N(c1ccc(F)cc1)C1C=CS(=O)(=O)C1 (centres undefined),35*,i,-0.03,1,1,-4
Cn1c(=O)c2cc(S(=O)(=O)Nc3ccc4c(c3)OCO4)ccc2n(C)c1=O,65*,i,-1.3,-2,2,-12
COC(=O)c1ccc(C)c(NS(=O)(=O)c2ccc(OC)cc2)c1,-8,+,-1.5,-2,0,2
CCC(C)NCCOCCOc1ccc(Cl)c2ccccc12 (centres undefined),-12,i,-0.52,-1,0,-29
COCCNCC(=O)Nc1nc(C)cs1,-2,i,0.27,-3,-3,9
CCc1ccc(CCC(=O)Nc2sc3c(c2C#N)CCCC3)o1,-21,+,-0.19,1,2,-13
COC(=O)[C@H](CCSC)NC(=O)Nc1cc(C)ccc1C,-7,i,nt,-5,1,5
CCc1ccc(NC(=O)CSc2nc(NS(=O)(=O)c3ccccc3)cc(=O)[nH]2)cc1,-19,i,nt,10*,-1,1
CCOc1ccc(-c2nc(C#N)c(NCc3ccco3)o2)cc1,-7,i,-0.25,-10,-1,-7
Cc1cccc(C(=O)N=c2c(C#N)cc3c(=O)n4cccc(C)c4nc3n2Cc2ccco2)c1,-23,+,0.36,3,4,-11
O=c1[nH]c(=O)n(C(c2ccccc2)c2ccccc2)cc1Br,-7,i,-1.1,3,0,32*
CCCCCCNC(=O)C(=O)NCCc1ccc(Cl)cc1,3,i,0.15,47*,0,-8
Cc1cc(=O)[nH]c2ccccc12,1,i,-0.38,-7,1,-4
CCC(CC)C(=O)c1c[nH]c(C(=O)NCc2cccs2)c1,-3,i,0.11,11*,0,-8
O=C(CN1CCCCC1)N/N=C/c1ccccc1OCc1ccccc1,-10,i,-0.15,0,0,-1
CSc1nc(Oc2ccc3ccccc3c2)c2sccc2n1,-7,i,-0.18,3,1,4
N#CC(C#N)=c1ccc2c(c1)NC1(CCCCC1)N=2,132*,i,-0.59,-8,1,1
O=C(O)CCCCCN1C(=O)C2CCCCC2C1=O (centres undefined),-4,i,0.12,0,1,-4
COc1ccc(C(=O)c2sc3nc(C)cc(-c4cccs4)c3c2N)cc1OC,-16,+,2.5,1,0,12

# From PubChem BioAssay
